PubChem BioAssay AID1159580 (chemical genetic matrix, 2015)
Several values for one entry are separate records, joined by “and”; a condition that tells them apart may be missing. Equal entries are not always repeated. The whole screen tested about 5,500 compounds, of which about 2,000 (36%) were called active. Roughly 18% stayed inconclusive and do not appear here. No stated cut-off is given here; in the data, active means normalized growth mostly below about 0.91 (no sharp cut-off); inconclusive means no clear call, values can overlap the other calls; inactive means mostly above about 0.92. The list shows a part of the results.

Test: chemical genetic growth profiling, strain panel (AID 1159580);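 further: tested at 20 µM; growth read once vehicle control cultures reached saturation at 30 °C; 1 = growth at the plate median or of vehicle wells; lower values mean less growth of the strain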
Conditions: growth OD

Measured: normalized growth

NC/C=C/C(=O)O
inactive: S. cerevisiae deletion strains, locus YJR043C, strain POL32, hits give low values 1.04 | S. cerevisiae deletion strains, locus YJR075W, strain HOC1, hits give low values 1.01 | S. cerevisiae deletion strains, locus YKL009W, strain mrt4, hits give low values 1.03 | S. cerevisiae deletion strains, locus YKL068W, hits give low values 1.01 | S. cerevisiae deletion strains, locus YKL085W, strain MDH1 (second series), hits give low values 1.01 | S. cerevisiae deletion strains, locus YKL085W, strain MDH1, hits give low values 1.01 | S. cerevisiae deletion strains, locus YKL160W, strain elf1, hits give low values 0.981 | S. cerevisiae deletion strains, locus YKL190W, strain CNB1, hits give low values 1.02 | S. cerevisiae deletion strains, locus YKR001C, strain vps1, hits give low values 1.02 | S. cerevisiae deletion strains, locus YKR026C, strain gcn3, hits give low values 0.987 | S. cerevisiae deletion strains, locus YKR091W, strain srl3, hits give low values 1.01 | S. cerevisiae deletion strains, locus YLL001W, strain dnm1, hits give low values 1 | S. cerevisiae deletion strains, locus YLL026W, hits give low values 1 | S. cerevisiae deletion strains, locus YLL041C, strain sdh2, hits give low values 1.01 | S. cerevisiae deletion strains, locus YLR027C, strain aat2, hits give low values 1.01 | S. cerevisiae deletion strains, locus YLR039C, strain RIC1, hits give low values 1.07 | S. cerevisiae deletion strains, locus YLR058C, strain SHM2, hits give low values 1.02 | S. cerevisiae deletion strains, locus YLR102C, strain apc9, hits give low values 1.01 | S. cerevisiae deletion strains, locus YLR221C, strain rsa3, hits give low values 0.999 | S. cerevisiae deletion strains, locus YLR258W, strain gsy2, hits give low values 1.02 | S. cerevisiae deletion strains, locus YLR262C, strain YPT6 (second series), hits give low values 1.01 | S. cerevisiae deletion strains, locus YLR262C, strain YPT6, hits give low values 1.03 | S. cerevisiae deletion strains, locus YLR268W, strain sec22, hits give low values 0.98 | S. cerevisiae deletion strains, locus YLR320W, strain mms22, hits give low values 1.01 | S. cerevisiae deletion strains, locus YLR330W, strain CHS5, hits give low values 1.01 | S. cerevisiae deletion strains, locus YLR342W, strain FKS1 (second series), hits give low values 1.11 | S. cerevisiae deletion strains, locus YLR342W, strain FKS1, hits give low values 1.01 | S. cerevisiae deletion strains, locus YLR357W, strain rsc2, hits give low values 1.1 | S. cerevisiae deletion strains, locus YLR370C, strain arc18, hits give low values 1.01 | S. cerevisiae deletion strains, locus YLR371W, strain rom2, hits give low values 1.02 | S. cerevisiae deletion strains, locus YLR384C, strain iki3, hits give low values 1.02 | S. cerevisiae deletion strains, locus YLR418C, strain cdc73, hits give low values 0.943 | S. cerevisiae deletion strains, locus YML016C, strain PPZ1, hits give low values 1.01 | S. cerevisiae deletion strains, locus YML032C, strain rad52, hits give low values 1.05 | S. cerevisiae deletion strains, locus YML120C, strain ndi1, hits give low values 1.01 | S. cerevisiae deletion strains, locus YML124C, strain tub3, hits give low values 1.01 | S. cerevisiae deletion strains, locus YMR058W, strain fet3, hits give low values 1.01 | S. cerevisiae deletion strains, locus YMR078C, strain ctf18, hits give low values 1.02 | S. cerevisiae deletion strains, locus YMR125W, strain sto1, hits give low values 1.04 | S. cerevisiae deletion strains, locus YMR129W, hits give low values 0.973 | S. cerevisiae deletion strains, locus YMR205C, strain PFK2, hits give low values 1.02 | S. cerevisiae deletion strains, locus YMR223W, strain ubp8, hits give low values 1.04 | S. cerevisiae deletion strains, locus YMR231W, strain pep5, hits give low values 1.01 | S. cerevisiae deletion strains, locus YMR263W, strain SAP30, hits give low values 1.01 | S. cerevisiae deletion strains, locus YMR307W, strain GAS1, hits give low values 1.02 and 0.997 | S. cerevisiae deletion strains, locus YNL067W, strain RPL9B, hits give low values 1.01 | S. cerevisiae deletion strains, locus YNL071W, strain lat1, hits give low values 1.01 | S. cerevisiae deletion strains, locus YNL128W, strain TEP1, hits give low values 0.988 | S. cerevisiae deletion strains, locus YNL153C, strain GIM3, hits give low values 1.01 and 1.03 | S. cerevisiae deletion strains, locus YNL175C, strain NOP13, hits give low values 1 | S. cerevisiae deletion strains, locus YNL197C, strain WHI3, hits give low values 0.996 | S. cerevisiae deletion strains, locus YNL209W, strain ssb2, hits give low values 1 | S. cerevisiae deletion strains, locus YNL224C, strain SQS1, hits give low values 1 | S. cerevisiae deletion strains, locus YNL233W, strain BNI4, hits give low values 1.02 | S. cerevisiae deletion strains, locus YNL248C, strain rpa49, hits give low values 1.01 | S. cerevisiae deletion strains, locus YNL250W, strain rad50, hits give low values 1 | S. cerevisiae deletion strains, locus YNL271C, strain bni1, hits give low values 1.02 | S. cerevisiae deletion strains, locus YNL298W, strain CLA4, hits give low values 1.01 | S. cerevisiae deletion strains, locus YNL307C, strain MCK1, hits give low values 1.05 | S. cerevisiae deletion strains, locus YNL322C, strain KRE1 (second series), hits give low values 1 | S. cerevisiae deletion strains, locus YNL322C, strain KRE1, hits give low values 1.01 and 1.02 | S. cerevisiae deletion strains, locus YNR049C, strain mso1, hits give low values 1.01 | S. cerevisiae deletion strains, locus YNR052C, strain pop2, hits give low values 1.01 | S. cerevisiae deletion strains, locus YOL006C, strain TOP1, hits give low values 1.04 | S. cerevisiae deletion strains, locus YOL012C, strain htz1 0.927 | S. cerevisiae deletion strains, locus YOL147C, strain pex11, hits give low values 1.01 | S. cerevisiae deletion strains, locus YOR001W, strain rrp6, hits give low values 0.99 | S. cerevisiae deletion strains, locus YOR061W, strain CKA2, hits give low values 1.01 | S. cerevisiae deletion strains, locus YOR069W, strain VPS5, hits give low values 1.02 | S. cerevisiae deletion strains, locus YOR070C, strain gyp1, hits give low values 1 | S. cerevisiae deletion strains, locus YOR080W, strain dia2, hits give low values 1 | S. cerevisiae deletion strains, locus YOR083W, strain WHI5 (second series), hits give low values 1.02 | S. cerevisiae deletion strains, locus YOR083W, strain WHI5, hits give low values 0.971 | S. cerevisiae deletion strains, locus YOR106W, strain vam3, hits give low values 0.991 | S. cerevisiae deletion strains, locus YOR136W, strain idh2, hits give low values 1.01 | S. cerevisiae deletion strains, locus YOR144C, strain elg1, hits give low values 1 | S. cerevisiae deletion strains, locus YOR184W, strain ser1, hits give low values 1.06 | S. cerevisiae deletion strains, locus YOR265W, strain rbl2, hits give low values 1.01 | S. cerevisiae deletion strains, locus YOR270C, strain vph1, hits give low values 1.01 | S. cerevisiae deletion strains, locus YOR290C, strain snf2, hits give low values 0.993 | S. cerevisiae deletion strains, locus YOR316C, strain cot1, hits give low values 1.02 | S. cerevisiae deletion strains, locus YPL051W, strain arl3, hits give low values 0.989 | S. cerevisiae deletion strains, locus YPL055C, strain LGE1, hits give low values 0.952 and 1.01 | S. cerevisiae deletion strains, locus YPL078C, strain atp4, hits give low values 0.983 | S. cerevisiae deletion strains, locus YPL106C, strain sse1, hits give low values 1.02 | S. cerevisiae deletion strains, locus YPL240C, strain hsp82, hits give low values 0.991 | S. cerevisiae deletion strains, locus YPL241C, strain CIN2, hits give low values 1.02 and 1 | S. cerevisiae deletion strains, locus YPR119W, strain clb2, hits give low values 1 | S. cerevisiae deletion strains, locus YPR141C, strain kar3, hits give low values 1.01 | S. cerevisiae deletion strains, locus YPR163C, strain tif3, hits give low values 1.01 | S. cerevisiae deletion strains, locus YPR167C, strain met16, hits give low values 1.01 | S. cerevisiae deletion strains, strain wtn01, hits give low values 0.982 | S. cerevisiae strains, strain wild type, hits give low values 1.03
